Test [1] can be described thus: UWB1.289-WTBRCA1 Cancer Cell Toxicity qHTS against the NCATS CANVASS Library (AID 1347354). The method in brief:
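Toxicity was measured as CellTiter-Glo luminescence after 72 h exposure to an 11-point compound series. Compound was added to 1000 cells/well 4 h after seeding.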

Test [2] in a line: qHTS for ATAD5 Antagonist screened against the NCATS CANVASS Library (AID 1347370). Also: nearly all actives have a fitted effect of over 65% in size. Also: potency is read from the fitted curve at half-maximal effect. The method, boiled down:
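Compounds (11-point) co-dosed with 10 µM 5-FUrd for 16 h at 37 °C onto HEK293T-ATAD5 luciferase reporter cells. Viability measured by CellTiter-Fluor fluorescence, then ATAD5 reporter signal by luminescence.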
(In general: In qHTS, concentration-response curves come from the screen itself.)

Test [3] in a line: J3T Cancer Cell Toxicity qHTS against the NCATS CANVASS Library (AID 1347371). Also: series mostly up to about 46 µM. The method, boiled down: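 Cytotoxicity read as CellTiterGlo ATP luminescence after 72 h incubation (37C, 5% CO2) of J3T canine glioma cells (500/well) with an 11-point compound series.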
Test [4] in a line: qHTS assay for small molecule disruptors of mitochondrial membrane potential screened against the NCATS CANVASS Library (AID 1347389). Also: series mostly up to about 46 µM; nearly all actives have a fitted effect of over 60% in size. The method in brief: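 Mitochondrial membrane potential in HepG2: 1 h compound treatment (11-point concentration series), 30 min m-MPI dye at 37C, then dual fluorescence of J-aggregates (ex 540/em 590) and monomers (ex 490/em 535); lower red/green ratio indicates depolarization.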

Test [5] in a line: Secretion counterscreen for inhibitors of the SERCaMP assay screened against the NCATS CANVASS Library (AID 1347390).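 Also: light from luciferase secreted into medium read as a measure of general secretion; series mostly up to about 77 µM.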 The method in brief: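 Natural products are titrated in an 11-point series up to 77 uM onto SH-SY5Y-GLuc STOP cells for 20 h. Secreted reporter activity is measured as coelenterazine-driven luminescence, with Brefeldin A on each plate.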
Test [6] is described as follows: qHTS for activators of Nrf2/ARE signaling pathway screened against the NCATS CANVASS Library (AID 1347391). Also: nearly all actives have a fitted effect of over 60% in size. Also: potency is read from the fitted curve at half-maximal effect. The method in brief:
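Eleven-point qHTS, 16 h treatment of HepG2 cells carrying an ARE-driven beta-lactamase reporter; CCF4 ratio read (405 nm excitation, 460 and 530 nm emission), with CellTiter-Glo ATP luminescence for viability.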

Test [7] in a line: qHTS for activators of dead-cell proteases activity screened against the NCATS CANVASS Library (AID 1347392).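 Also: luminescence from protease leaking out of membrane-damaged cells cleaving impermeant substrate; rising signal means more cytotoxicity.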 The method, boiled down:
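Luminescent dead-cell protease readout (AAF-aminoluciferin, 15 min, room temperature) after 5 h compound treatment of HepG2 cells (2000/well, pre-attached 18 h). Eleven concentrations.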

Test [8] is described as follows: qHTS for inhibitors of Wild type Zika virus screened against the NCATS CANVASS Library (AID 1347396).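 Also: ATP luminescence of surviving cells so rescue from viral cell killing; series mostly up to about 46 µM.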 The method in brief:
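Protection against wild-type Zika cytopathic effect is measured in African green monkey Vero 766 cells exposed to an 11-point compound series. Surviving cells are quantified by CellTiter Glo luminescence after 72 h.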

Test [9] in a line: Redox Reaction Profiling qHTS: Assay Interference Panel against the NCATS CANVASS Library (AID 1347401). The method, boiled down:
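Redox-cycling liability assessed as DTT-driven conversion of resazurin (5 uM, with 200 uM DTT, HEPES pH 7.3) to fluorescent resorufin. Fluorescence at 525/598 nm measured initially and after 15 min dark incubation.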

The nature of test [10]: OV-KATE Cancer Cell Toxicity qHTS against the NCATS CANVASS Library (AID 1347345). The method in brief: (§1)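 Per well, 1000 cells; exposure 72 h with compound at 11 final concentrations; readout CellTiter-Glo luminescence.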
A short description of test [11]: HPAF-II 12hr Apoptosis Induction qHTS against the NCATS CANVASS Library (AID 1347358). The method, boiled down:
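Caspase-3/7 activation by DEVD-substrate luminescence (Caspase-Glo 3/7, 15 min, room temperature) after a 12-hour compound exposure in 11 concentrations, of HPAF-II pancreatic cells seeded at 500/well in DMEM with 10% FBS.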

In test [12] the test system is NAD(P)H diaphorase (Clostridium kluyveri). In words: Diaphorse counterscreen qHTS: Assay Interference Panel against the NCATS CANVASS Library (AID 1347362). The method in brief:
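Counterscreen for coupling-enzyme interference: resorufin fluorescence from resazurin/NADH turnover, read after 5 min at room temperature. Compounds were tested over an 11-point series after 15 min dark preincubation with diaphorase in PBS-Tween.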

A short description of test [13]: G06 Cancer Cell Toxicity qHTS against the NCATS CANVASS Library (AID 1347368). Also: nearly all actives have a fitted effect of over 60% in size. Also: potency is read from the fitted curve at half-maximal effect. The method in brief:
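Viability measured by CellTiterGlo ATP luminescence after 72 hr at 37C, 5% CO2. Canine G06 glioma cells plated at 500/well. Compounds tested as 11-point qHTS titrations.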

Test [14] can be described thus: qHTS for Inflammasome Signaling Inhibitors: IL-1-beta AlphaLISA screen against the NCATS CANVASS Library (AID 1347379).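 Also: human THP-1 cells primed with LPS then triggered with ATP.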 The method, boiled down: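 Secreted IL-1B from human THP-1 cells quantified by AlphaLISA 16 hr after compound addition (final up to 57.5 uM). A 1 hr compound pretreatment preceded inflammasome activation with 250 ng/mL LPS plus 1.25 mM ATP (final).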

A short description of test [15]: qHTS for inhibitors of ER calcium dysfunction: SERCaMP assay screened against the NCATS CANVASS Library (AID 1347393).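 Also: series mostly up to about 77 µM; lower secreted reporter signal means inhibitor of ER calcium depletion; nearly all actives have a fitted effect of over 40% in size.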 The method, boiled down: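 Thapsigargin-induced ER calcium depletion drives GLuc-SERCaMP secretion from SH-SY5Y cells; compounds given 16 h beforehand were scored by lowered coelenterazine luminescence after 4 h challenge.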
Test [16] in a line: SW1088 Cancer Cell Toxicity qHTS against the NCATS CANVASS Library (AID 1347350). Also: nearly all actives have a fitted effect of over 75% in size. Also: potency is read from the fitted curve at half-maximal effect. The method in brief: as §1
A short description of test [17]: HEK293 12hr Apoptosis Induction qHTS against the NCATS CANVASS Library (AID 1347361). The method in brief:
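Luminescent caspase-3/7 signal, proportional to enzyme activity, was recorded from HEK293 cultures in DMEM + 10% FBS treated for 12 hours with titrated natural products (11 points). Doxorubicin (0.1nM - 4uM) served as control.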

Test [18] is described as follows: KB-8-5-11 Cancer Cell Toxicity qHTS against the NCATS CANVASS Library (AID 1347364). Also: nearly all actives have a fitted effect of over 75% in size. The method, boiled down:
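Viability read as CellTiter-Glo luminescence after 72 h at 37 °C, 5% CO2. 11-point compound series on 500 KB-8-5-11 cells/well in DMEM/10% FBS. Follow-up plating included 1 uM tariquidar in the medium.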

A short description of test [19]: qHTS for Activators of p53 Stress Response Pathway screened against the NCATS CANVASS Library (AID 1347388). The method, boiled down:
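Beta-lactamase reporter driven by p53 response elements in HCT-116 cells, read as the 460 nm/530 nm emission ratio after CCF4 loading, following 16 h of exposure to an 11-point series. Cell viability was measured in the same wells by CellTiter-Glo luminescence.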

Test [20] can be described thus: KB-3-1 Cancer Cell Toxicity qHTS against the NCATS CANVASS Library (AID 1347366). Also: nearly all actives have a fitted effect of over 75% in size. The method, boiled down:
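Cytotoxicity toward KB-3-1 cells (500/well, DMEM + 10% FBS) was scored by CellTiter-Glo luminescence following 72 hr exposure at 37C, with bortezomib titrated as control.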

Results filed as inconclusive are left out. Calls of active or inactive are those of the source. Calls follow the shape of the dose curve; as a rule, active = well fitted curve in the direction sought with a large enough effect; inconclusive = small, poorly fitted or top-dose-only effect, or another doubt; inactive = no such curve, though single readings can be large; an effect the other way counts as inactive or inconclusive.

In the case of `C=C1C[C@H]2O[C@@H]3[C@@H]4[C@H](CC[C@@](C)(O)[C@@H]42)[C@H](C)COC3(C)[C@@H](OC(=O)CCCCCCC)C[C@H]1O` (some centres undefined), the Potency result in test [1], in test [2], in test [3], in [4], in test [5] and in test [7] was “inactive” throughout. Moreover, in [9], the Potency result was “inactive”. The Potency in [6] is 20.9 µM (active). In test [8], the outcome was inactive.

Regarding `CC(C)[C@@H]1CC(=O)c2coc3c2[C@H]1C[C@@H](C)C3=O`, the Potency result in test [10], in test [1], in test [11], in test [12], in test [13] and in [2] was “inactive” throughout. The Potency entry in test [3], in test [14], in [5], in [7], in [15] and in [9] was “inactive” throughout. Further, the call in [8] was inactive.

For `CC[C@@H]1[C@H](C)[C@H](c2cc(OC)c(OC)cc2OC)[C@@H](C)[C@H](c2cc(OC)c(OC)cc2OC)[C@]12C=C(OC)C(=O)C=C2OC`, the Potency is 21.1 µM (active) in [16] and 23.4 µM (active) in test [2]. The Potency result in [1], in test [3] and in test [6] was “inactive” each time. Besides, the molecule was classed as inactive in test [17].

In the case of `O=C1CCC(=O)N(O)CCCCCNC(=O)CCC(=O)N(O)CCCCCNC(=O)CCC(=O)N(O)CCCCCN1`, the Potency entry in test [16], in test [1], in [11], in test [12], in test [18] and in test [2] was “inactive” throughout. Besides, the Potency result in test [3], in [14], in [19], in [4], in test [5] and in test [6] was “inactive” in each case. The Potency entry in test [15] and in [9] was “inactive” each time. The Potency in test [13] is 8.33 µM (active). In test [8], the molecule was classed as inactive.

In the case of `C/C(=C\[C@@H](C)CC/C=C/CC/C=C/C(=O)O)[C@H](O)[C@H](C)C(=O)CCCC1CC(=O)NC(=O)C1`, the Potency result in test [10], in test [16], in test [1], in test [11], in test [12] and in test [18] was “inactive” throughout. Also, the Potency entry in [20], in test [2], in test [3], in test [14], in test [19] and in test [4] was “inactive” throughout. Also, the Potency result in test [5], in test [6], in [7] and in test [15] was “inactive” throughout. The result in test [17] and in test [8] was inactive.

For `COc1cc2oc3ccccc3c(=O)c2cc1OC`, the Potency entry in [10], in test [16], in [1], in test [11], in [12] and in test [20] was “inactive” throughout. Also, the Potency result in [2], in test [3], in [4], in test [5] and in [9] was “inactive” each time. The Potency in test [6] is 3.41 µM (active). Moreover, in test [8], the call was inactive.

With `CC1=C(C)C(=O)OC(C(C)C2(O)CCC3C4C5OC5C5(O)CC=CC(=O)C5(C)C4CCC32C)C1` (centres undefined), the Potency result in [10], in test [16], in test [1], in [11], in test [12] and in test [18] was “inactive” throughout. Also, the Potency result in test [20], in test [2], in [3], in test [14], in test [4] and in test [7] was “inactive” in each case. For the same molecule, the Potency is 23.5 µM (active) in test [13] and 18.6 µM (active) in test [6]. For the same molecule, the outcome in [8] was inactive.

In the case of `C[C@H](CCC(O)C(C)(O)CO)[C@@]1(O)CC[C@@]2(C)C3=C(CC[C@@]21C)[C@@]1(C)CCC(OC(=O)CCC(=O)O)C(C)(C)[C@@H]1CC3` (some centres undefined), the Potency result in test [10], in test [1], in test [12], in test [18], in test [20] and in [13] was “inactive” each time. For the same molecule, the Potency result in test [2], in test [3], in [14], in test [19], in test [5] and in test [7] was “inactive” each time. For the same molecule, in test [15], the Potency result is “inactive”. The molecule was classed as inactive in test [17].

(Values after PubChem BioAssay (NCATS).)
